The text below walks through data of the supplement of paper PMC9262897, “Low-cost anti-mycobacterial drug discovery using engineered E. coli” (Nature Communications, 2022).

The structures appear in SMILES notation. Structures can show the parent of a compound that is named as a salt. ± gives the standard deviation of the averaged measurements.

For the assay, the system named is E. coli TESEC Mtb Alr. Nature of the assay: growth (OD600 after 10 h); higher = more growth (less inhibition). The note with it: arabinose 100 nM; compound 0.1 mM; raw OD600 reference: median of DMSO wells 0.413, cell-free background 0.052. On the procedure: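 TESEC Mtb Alr E. coli (ΔaraC ΔtolC ΔentC Δalr ΔdadX, arabinose-inducible Mtb Alr) or the Alr+ wild-type control strain, grown in defined M9-fructose medium without D-alanine in 96-well plates with Prestwick library compounds at 0.1 mM and 1% DMSO. Low Alr induction is 0.1 µM arabinose and high induction is 10 mM arabinose.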
`CC(C)(C)NCC(O)c1ccccc1Cl` (centres undefined) [Tulobuterol] displayed a growth of 0.409 ± 0.0083. Next, `Clc1ccc(C(OCCN2CCCCC2)c2ccccc2)cc1` (centres undefined) [Cloperastine hydrochloride]: 0.4058 ± 0.0039; `CN(C)C(=O)Oc1cc(OC(=O)N(C)C)cc(C(O)CNC(C)(C)C)c1` (centres undefined) [Bambuterol hydrochloride]: 0.405 ± 0.011; `C[C@@H]1C[C@@H]([C@H](O)CC2CC(=O)NC(=O)C2)C(=O)[C@@H](C)C1` [Cycloheximide]: 0.394 ± 0.033. As to `CC(Cc1ccc(O)cc1)NCC(O)c1cc(O)cc(O)c1` (centres undefined) [Fenoterol hydrobromide], the growth was found to be 0.406 ± 0.011. `COc1ccc(CCN)cc1OC` [Homoveratrylamine] gave a growth of 0.409 ± 0.0095. In turn, `C(#CCN1CCCC1)CN1CCCC1` [Tremorine dihydrochloride] registered a growth of 0.415 ± 0.018. Consider `O=C1CC[C@@]2(O)[C@H]3Cc4ccc(O)c5c4[C@@]2(CCN3CC2CC2)[C@H]1O5` [Naltrexone hydrochloride dihydrate], for which the growth amounted to 0.4315 ± 0.0022.

Regarding `C[N+]1(C)CCCC(OC(=O)C(O)(c2ccccc2)c2ccccc2)C1` (centres undefined) [Mepenzolate bromide], the growth was found to be 0.405 ± 0.0053.

In the case of `C1CCc2nnnn2CC1` [Pentylenetetrazole], the growth stood at 0.408 ± 0.011.

In the case of `CC(=O)NC1CCSC1=O` (racemic) [N-Acetyl-DL-homocysteine Thiolactone], the growth was 0.402 ± 0.0097.

`CNC(C)(C)Cc1ccccc1` [Mephentermine hemisulfate] yielded a growth of 0.402 ± 0.0066. Molecule `N[C@@H]1C[C@H]1c1ccccc1` [Tranylcypromine hydrochloride] returned a growth of 0.411 ± 0.011. As for `CC(NC(C)(C)C)C(=O)c1cccc(Cl)c1` (centres undefined) [Bupropion hydrochloride], the growth was found to be 0.404 ± 0.012.
